Activity calls are given as the source filed them.
Key:
[1] = binders of probe aFSTL3 on microarray, primary screen, stem cell growth factor project, biochemical, small-molecule microarray, fluorescence 635/667 (AID 1064); details: higher = more signal;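 also: measures binding of the biotinylated anti-FSTL3 antibody to printed compounds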
[2] = binders from COS7 lysate, DM2A8 probe, primary screen, torsin A project, cell lysate, small-molecule microarray, fluorescence 635/667 (AID 1065); details: higher = more signal, COS7 lysate expressing mutant human TOR1A
[3] = binders of probe aFGF2 on microarray, primary screen, stem cell growth factor project, biochemical, small-molecule microarray, fluorescence 635/667 (AID 1067); details: higher = more signal;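 also: measures binding of biotinylated aFGF2 protein to printed compounds on slides; z-score merges feature fluorescence and signal-to-noise across triplicate slides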
[4] = binders of probe aFGF10 on microarray, primary screen, stem cell growth factor project, biochemical, small-molecule microarray, fluorescence 635/667 (AID 1071); details: higher = more signal;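 also: score merges 667 nm spot intensity and signal to noise from triplicate slides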
[5] = molecular target: Neurogenic locus notch homolog protein 2 (Homo sapiens) (UniProt Q04721); experiment: Notch2 binders on small-molecule microarrays, primary screen, biochemical, small-molecule microarray, 635 nm fluorescence, stem cell growth factors (AID 1073); details: Notch2 binding, higher = more signal
[6] = molecular target: Pro-neuregulin-1, membrane-bound isoform (Homo sapiens) (UniProt Q02297); experiment: NRG1 binders on small-molecule microarrays, primary screen, psychiatric disease protein project, biochemical, small-molecule microarray, fluorescence 635/667 (AID 1075); details: NRG1 binding, 635 nm fluorescence, higher = more signal;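 also: score combines 667 nm spot fluorescence with signal to noise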
[7] = system: Neuregulin-1 EGF-like domain; experiment: binders of neuregulin-1 EGF-like domain, primary screen, biochemical, small-molecule microarray, 635 nm fluorescence (AID 1081); details: small-molecule microarray binding, higher = more signal;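 also: binding of the protein to compounds printed on small-molecule microarray slides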
[8] = FRG1 promoter luciferase signal modulators, primary screen, FRG1 inhibition for FSHD, cell-based, C2C12 myotubes, firefly/Renilla luciferase, luminescence (AID 1084); details: higher = more signal, called active from +8 up or from −8 down
[9] = binders of probe aFST on microarray, primary screen, stem cell growth factor project, biochemical, small-molecule microarray, fluorescence 635/667 (AID 1086); details: higher = more signal;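 also: score merges 667 nm fluorescence with signal-to-noise of each printed compound spot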
[10] = binders of probe aHhip on microarray, primary screen, stem cell growth factor project, biochemical, small-molecule microarray, fluorescence 635/667 (AID 1087); details: higher = more signal;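 also: score merges spot fluorescence at 667nm with spot signal to noise ratio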
[11] = system: PRMT1 (protein arginine N-methyltransferase 1); experiment: PRMT1 binders on small-molecule microarrays, primary screen, biochemical, small-molecule microarray, 635 nm fluorescence (AID 1088); details: small-molecule microarray binding, higher = more signal;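 also: binding of Prmt1 protein to compounds spotted on small-molecule microarray slides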
[12] = yeast growth modulation, basal conditions, primary screen, YJM789 clinical isolate, OD600, 24 h (AID 1089);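 also: growth of clinical yeast isolate S. cerevisiae YJM 789 seeded 1000 cells per well; test concentration not given here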; details: S. cerevisiae YJM789 growth, higher = more signal, called active from +8 up or from −8 down
[13] = fission yeast growth modulation, primary screen, strain 972, OD600, 24 h, no modulator (AID 1090);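 also: basal condition with compound alone and no growth modifier present; test concentration not given here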; details: S. pombe 972 growth, higher = more signal, called active from +8 up or from −8 down
[14] = S. cerevisiae growth modulation with rapamycin, primary screen, strain BY4716, OD600, 96 h (AID 1091); details: higher = more signal, called active from +8 up or from −8 down; also: test concentration not given here
[15] = molecular target: Torsin-1A-interacting protein 2 (Homo sapiens) (UniProt Q8NFQ8); experiment: LULL1 binders on small-molecule microarray, primary screen, cell lysate, human LULL1 lysate, 635/667 nm fluorescence (AID 1092); details: hLULL1 lysate binding, 635 nm fluorescence, higher = more signal;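 also: probe is lysate of COS7 cells overexpressing human LULL1; score merges per-feature 667 nm fluorescence with signal-to-noise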
[16] = E. coli growth modulation, two-sided OD650, primary screen, E. coli filamentation project, strain DRC41, 24 h (AID 1093); details: OD650, 24 h, higher = more signal, called active from +8 up or from −8 down;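 also: MC1000 strain lacking acrAB efflux and sulA so SOS filamentation is blocked; test concentration not given here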
[17] = small-molecule microarray binders of probe aLefty2, primary screen, biochemical, biotinylated probe, 635/667 nm fluorescence (AID 1094); details: higher = more signal;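 also: score merges spot fluorescence near 667 nm with spot signal-to-noise ratio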
[18] = system: Noggin (protein binding on small-molecule microarray); experiment: Noggin binders on small-molecule microarray, primary screen, biochemical, 635/667 nm fluorescence (AID 1095); details: 635 nm fluorescence, higher = more signal;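 also: score merges 667 nm feature fluorescence with signal to noise over triplicate slides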
[19] = molecular target: Neurogenic locus notch homolog protein 3 (Homo sapiens) (UniProt Q9UM47); experiment: NOTCH3 binders on small-molecule microarray, primary screen, biochemical, 635/667 nm fluorescence (AID 1096); details: NOTCH3 binding, 635 nm fluorescence, higher = more signal
[20] = small-molecule microarray binders of probe aEGFR, primary screen, biochemical, biotinylated probe, 635/667 nm fluorescence (AID 1097); details: higher = more signal;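 also: probe is a biotinylated anti-EGFR antibody binding compounds printed on slides; score combines fluorescence near 667 nm and signal to noise of each spot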

Sequence of Neurogenic locus notch homolog protein 2 (Homo sapiens) (Q04721 whole entry, looked up, canonical isoform): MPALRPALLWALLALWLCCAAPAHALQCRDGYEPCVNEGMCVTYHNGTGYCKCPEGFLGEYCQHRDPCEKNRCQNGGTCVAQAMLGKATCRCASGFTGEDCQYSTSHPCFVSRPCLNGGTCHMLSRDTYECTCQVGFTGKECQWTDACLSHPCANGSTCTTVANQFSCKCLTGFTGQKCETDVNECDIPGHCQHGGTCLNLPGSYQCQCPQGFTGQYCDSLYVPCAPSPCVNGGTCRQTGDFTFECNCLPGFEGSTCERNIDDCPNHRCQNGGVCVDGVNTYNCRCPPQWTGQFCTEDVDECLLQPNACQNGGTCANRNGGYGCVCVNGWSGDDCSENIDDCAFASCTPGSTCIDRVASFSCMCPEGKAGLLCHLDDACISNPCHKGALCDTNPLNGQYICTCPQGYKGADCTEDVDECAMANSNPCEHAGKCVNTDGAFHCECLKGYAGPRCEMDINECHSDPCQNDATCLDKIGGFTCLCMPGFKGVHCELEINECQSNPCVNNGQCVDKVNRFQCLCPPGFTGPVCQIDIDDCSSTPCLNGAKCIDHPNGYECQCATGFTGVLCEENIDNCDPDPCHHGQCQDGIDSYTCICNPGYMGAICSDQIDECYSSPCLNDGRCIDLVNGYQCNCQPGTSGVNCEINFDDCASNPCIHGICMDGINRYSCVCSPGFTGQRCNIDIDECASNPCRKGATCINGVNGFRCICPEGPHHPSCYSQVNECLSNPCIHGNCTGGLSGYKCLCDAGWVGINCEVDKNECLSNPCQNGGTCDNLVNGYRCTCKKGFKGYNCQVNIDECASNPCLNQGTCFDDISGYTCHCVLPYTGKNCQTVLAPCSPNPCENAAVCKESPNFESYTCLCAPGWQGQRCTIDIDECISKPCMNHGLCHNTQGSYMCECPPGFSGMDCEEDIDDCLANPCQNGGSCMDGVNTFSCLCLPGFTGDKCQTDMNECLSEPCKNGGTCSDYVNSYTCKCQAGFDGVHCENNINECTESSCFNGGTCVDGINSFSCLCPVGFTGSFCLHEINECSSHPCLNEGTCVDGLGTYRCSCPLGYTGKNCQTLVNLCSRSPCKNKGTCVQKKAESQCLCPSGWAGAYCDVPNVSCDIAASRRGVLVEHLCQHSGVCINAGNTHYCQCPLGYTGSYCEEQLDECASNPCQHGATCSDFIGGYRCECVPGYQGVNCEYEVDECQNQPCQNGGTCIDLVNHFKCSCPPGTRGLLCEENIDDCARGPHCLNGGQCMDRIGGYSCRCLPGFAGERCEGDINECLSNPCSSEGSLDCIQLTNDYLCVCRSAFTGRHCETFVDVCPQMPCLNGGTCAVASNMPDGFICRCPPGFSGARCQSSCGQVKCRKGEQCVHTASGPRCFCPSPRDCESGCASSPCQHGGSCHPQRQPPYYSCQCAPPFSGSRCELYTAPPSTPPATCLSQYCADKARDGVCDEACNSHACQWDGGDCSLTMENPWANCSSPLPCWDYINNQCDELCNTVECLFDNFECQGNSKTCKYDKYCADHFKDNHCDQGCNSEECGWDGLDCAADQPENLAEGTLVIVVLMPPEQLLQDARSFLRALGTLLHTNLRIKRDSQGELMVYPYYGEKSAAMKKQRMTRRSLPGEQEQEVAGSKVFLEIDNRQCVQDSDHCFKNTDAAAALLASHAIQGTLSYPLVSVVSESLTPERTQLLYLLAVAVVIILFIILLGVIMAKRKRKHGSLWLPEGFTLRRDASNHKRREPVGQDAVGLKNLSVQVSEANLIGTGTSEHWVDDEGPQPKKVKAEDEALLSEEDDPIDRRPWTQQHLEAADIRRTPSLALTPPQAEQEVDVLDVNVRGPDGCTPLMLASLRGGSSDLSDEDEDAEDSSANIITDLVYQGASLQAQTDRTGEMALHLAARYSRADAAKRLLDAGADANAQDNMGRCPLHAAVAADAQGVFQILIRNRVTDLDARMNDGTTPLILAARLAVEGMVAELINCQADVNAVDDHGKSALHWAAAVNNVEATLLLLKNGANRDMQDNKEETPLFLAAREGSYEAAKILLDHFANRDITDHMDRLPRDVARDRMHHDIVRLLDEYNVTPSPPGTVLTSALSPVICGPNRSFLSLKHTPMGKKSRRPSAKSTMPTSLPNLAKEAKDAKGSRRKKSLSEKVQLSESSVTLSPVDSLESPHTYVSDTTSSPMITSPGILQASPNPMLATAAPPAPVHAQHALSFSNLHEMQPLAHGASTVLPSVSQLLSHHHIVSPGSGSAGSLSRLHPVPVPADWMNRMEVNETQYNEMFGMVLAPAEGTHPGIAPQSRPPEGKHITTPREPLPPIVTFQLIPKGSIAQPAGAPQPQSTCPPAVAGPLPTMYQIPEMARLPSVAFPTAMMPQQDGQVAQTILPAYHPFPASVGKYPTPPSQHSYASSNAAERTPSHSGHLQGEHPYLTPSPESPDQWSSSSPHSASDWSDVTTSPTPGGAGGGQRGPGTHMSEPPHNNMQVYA
Sequence of Pro-neuregulin-1, membrane-bound isoform (Homo sapiens) (Q02297 whole entry, looked up, the tested form may be a part, canonical isoform): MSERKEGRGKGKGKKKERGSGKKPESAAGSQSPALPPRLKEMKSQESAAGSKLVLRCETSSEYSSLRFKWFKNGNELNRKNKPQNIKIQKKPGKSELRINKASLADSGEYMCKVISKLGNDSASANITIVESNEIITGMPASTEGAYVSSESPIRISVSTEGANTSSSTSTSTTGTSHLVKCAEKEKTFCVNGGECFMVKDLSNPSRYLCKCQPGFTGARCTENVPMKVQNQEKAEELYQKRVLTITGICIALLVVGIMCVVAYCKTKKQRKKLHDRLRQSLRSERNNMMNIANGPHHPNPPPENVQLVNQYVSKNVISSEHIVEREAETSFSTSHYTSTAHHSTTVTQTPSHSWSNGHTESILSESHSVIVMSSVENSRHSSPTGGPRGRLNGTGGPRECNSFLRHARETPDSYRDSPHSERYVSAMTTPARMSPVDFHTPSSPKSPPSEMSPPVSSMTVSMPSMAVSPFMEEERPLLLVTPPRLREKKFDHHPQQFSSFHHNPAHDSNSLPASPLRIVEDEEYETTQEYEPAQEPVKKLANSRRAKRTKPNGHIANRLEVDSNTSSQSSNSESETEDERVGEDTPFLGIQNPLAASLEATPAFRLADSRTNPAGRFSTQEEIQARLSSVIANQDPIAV
Sequence of Torsin-1A-interacting protein 2 (Homo sapiens) (Q8NFQ8 whole entry, looked up): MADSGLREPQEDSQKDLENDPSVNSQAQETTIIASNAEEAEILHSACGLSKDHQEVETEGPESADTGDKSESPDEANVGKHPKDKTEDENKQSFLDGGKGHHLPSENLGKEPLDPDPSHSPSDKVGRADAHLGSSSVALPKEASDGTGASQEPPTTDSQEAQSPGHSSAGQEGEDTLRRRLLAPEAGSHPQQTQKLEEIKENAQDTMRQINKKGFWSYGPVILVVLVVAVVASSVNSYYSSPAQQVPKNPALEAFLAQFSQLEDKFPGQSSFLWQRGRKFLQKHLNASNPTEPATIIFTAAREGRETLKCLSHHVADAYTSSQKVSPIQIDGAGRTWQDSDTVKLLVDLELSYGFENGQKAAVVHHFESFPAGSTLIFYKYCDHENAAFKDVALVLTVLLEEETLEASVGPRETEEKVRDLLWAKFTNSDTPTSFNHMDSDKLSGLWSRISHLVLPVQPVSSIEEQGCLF

| SMILES | composite z-score [1] | composite z-score [2] | composite z-score [3] | composite z-score [4] | composite z-score [5] | composite z-score [6] | composite z-score [7] | z-score [8] | composite z-score [9] | composite z-score [10] | composite z-score [11] | z-score [12] | z-score [13] | z-score [14] | composite z-score [15] | z-score [16] | composite z-score [17] | composite z-score [18] | composite z-score [19] | composite z-score [20] |
| --- | --- | --- | --- | --- | --- | --- | --- | --- | --- | --- | --- | --- | --- | --- | --- | --- | --- | --- | --- | --- |
| COC(=O)c1ccc(C23CC2(C(NP(=O)(c2ccccc2)c2ccccc2)c2ccccc2)C3)cc1 (stereo not given) | 0.741 | 0.275 | -0.0009 | 0.0592 | 1.73 | 2.26 | 1.17 | -4.52 (inactive) | 1.73 | 0.0596 | 0.214 | -2.72 (inactive) | -1.76 (inactive) | -0.789 (inactive) | 3.18 | 0.259 (inactive) | 0.888 | 0.13 | 1.07 | 0.0632 |
| O=C1OCCC=C[C@H]2OC34C=CCN(Cc5ccccc5)C(=O)[C@H]3N(CCCCCCO)C(=O)[C@@H]4C12 (stereo not given in full) | 0.359 | -1.01 | -0.196 | -0.384 | -0.91 | 1.88 | 0.92 | -0.386 (inactive) | -0.26 | -0.621 | 0.831 | 0.104 (inactive) | -0.0853 (inactive) | -0.0696 (inactive) | 3.21 | 0.801 (inactive) | -0.42 | -0.485 | 0.127 | -0.309 |
| CCOC(=O)C[C@H]1[C@H](OC(=O)c2ccc(C(=O)c3ccccc3)cc2)[C@@H](NC(=O)C2CCCCC2)c2cc(OCCCO)ccc2N1C(=O)c1ccccc1 | -0.379 | -0.248 | -0.0478 | 0.494 | 1.02 | 0.857 | 0.95 | -0.541 (inactive) | 0.253 | 0.682 | 1.55 | -0.326 (inactive) | 0.358 (inactive) | -0.155 (inactive) | 2.04 | -1.15 (inactive) | -0.02 | 0.45 | -0.215 | 0.0546 |
| CCCNC(=O)[C@@H]1c2ccccc2C(=O)N(Cc2ccccc2)[C@H]1c1ccc(CO)cc1 | 0.0651 | -0.427 | -0.0861 | -0.533 | -0.195 | 1.09 | 1.11 | -1.14 (inactive) | -0.115 | 0.132 | 0.577 | 0.288 (inactive) | -0.45 (inactive) | 0.633 (inactive) | 2.12 | -1.04 (inactive) | 0.0553 | -0.344 | 0.0163 | -0.152 |
| C=CCC(OC(C)=O)[C@@H]1[C@@H](N(Cc2ccc(-c3ccccc3)cc2)C(=O)Cc2ccc(OC)cc2)c2cc(OCCCO)ccc2N1C(=O)c1ccc2ccccc2n1 (stereo not given in full) | 0.0604 | -0.11 | -0.0074 | -0.0502 | 0.0378 | -0.111 | -0.271 | -0.83 (inactive) | 0.411 | -0.0994 | -0.298 | -1.15 (inactive) | -0.832 (inactive) | -0.551 (inactive) | 1.02 | 0.374 (inactive) | 0.0171 | -0.49 | 0.0617 | -0.0784 |
| Cc1ccc([C@H]2C(C(=O)O)=C[C@@H](C)N2S(=O)(=O)c2ccc(C)cc2)cc1 | 0.247 | -0.36 | -0.0867 | -0.337 | -0.0054 | 1.52 | 0.962 | -0.282 (inactive) | -0.882 | -0.201 | 0.896 | -0.495 (inactive) | -0.812 (inactive) | -0.422 (inactive) | 3.71 | -0.291 (inactive) | 0.0754 | -0.24 | -0.546 | -0.165 |
| C=CC[C@]1(C(=O)N2CCOCC2)N=C(c2ccc(OCCCO)cc2)O[C@H]1c1ccccc1 | 0.744 | 0.905 | 0.0445 | 0.147 | 0.618 | 2.1 | 1.25 | 0.54 (inactive) | 0.374 | -0.251 | 0.74 | -1.8 (inactive) | -2.42 (inactive) | -1.67 (inactive) | 3.56 | 0.382 (inactive) | -0.0212 | -0.243 | 0.175 | -0.165 |
| CN(C)CCCCCCNC(=O)[C@H]1C[C@H]2C(=O)N[C@@H](CCCCN)C(=O)N2[C@H]1c1ccc(O)cc1 | 3.42 | 2.29 | 0.762 | 1.14 | 1.27 | 2.51 | 1.5 | 0.369 (inactive) | 3.49 | 1.84 | 1.54 | -0.329 (inactive) | -2.88 (inactive) | -0.02 (inactive) | 4.58 | -0.151 (inactive) | 1.76 | 2.02 | 1 | 1.15 |
| COC(=O)[C@@]1(Cc2ccccc2)[C@H]2c3cc(C(=O)N4CCCC4)n(Cc4ccc(C)o4)c3C[C@H]2CN1C(=O)c1ccccc1 | 0.385 | 0.225 | -0.162 | 0.0426 | 1.54 | 1.37 | 0.476 | 0.0318 (inactive) | 0.935 | 0.259 | -0.179 | -0.619 (inactive) | 0.122 (inactive) | -0.564 (inactive) | 2.6 | -0.564 (inactive) | -0.0127 | 0.231 | 0.622 | 0.0226 |
| O=C1C2C=CC(C(O)c3ccc(B(O)O)cc3)N(Nc3ccccc3)C2C(=O)N1c1ccccc1 (stereo not given) | 0.72 | 0.0762 | 0.0533 | -0.132 | 0.971 | 1.38 | -0.401 | 4.59 (inactive) | 0.302 | -0.299 | -0.592 | 0.428 (inactive) | -4.7 (inactive) | 0.642 (inactive) | 0.935 | -1.2 (inactive) | 0.229 | -1.11 | -0.085 | -0.041 |
